In the library only some 2.3% were active in any assay of this set; here they are far more common.
Giardia kill – kills Giardia lamblia | Giardia lamblia trophozoite viability | activity change, % at 7.66 µM, hits read low | hit rate 0.15% among 340,000 | AID 540267; in the data active means activity change below about -80%; inconclusive means between about -30% and that limit;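 further: parasites exposed to compound for two days anaerobically before the ATP read; on the % scale 0 is the no-effect control and ±100 the full control effect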
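Each well holds 100 Giardia trophozoites and compound. After two days (48 hrs) at 37 deg C in anaerobic conditions, ATP is quantified by luminescence.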
TRPV1 agonist – human TRPV1 agonism. Q8NER1. TRPV1-expressing cells, Fluo-8 calcium influx, agonist mode. hit rate 0.19% among 320,000. activation, % at 8.33 µM; in the data active means activation above about 80%; inconclusive means between about 30% and that limit; further: 0% is about no effect
Target sequence (Q8NER1 whole entry, looked up): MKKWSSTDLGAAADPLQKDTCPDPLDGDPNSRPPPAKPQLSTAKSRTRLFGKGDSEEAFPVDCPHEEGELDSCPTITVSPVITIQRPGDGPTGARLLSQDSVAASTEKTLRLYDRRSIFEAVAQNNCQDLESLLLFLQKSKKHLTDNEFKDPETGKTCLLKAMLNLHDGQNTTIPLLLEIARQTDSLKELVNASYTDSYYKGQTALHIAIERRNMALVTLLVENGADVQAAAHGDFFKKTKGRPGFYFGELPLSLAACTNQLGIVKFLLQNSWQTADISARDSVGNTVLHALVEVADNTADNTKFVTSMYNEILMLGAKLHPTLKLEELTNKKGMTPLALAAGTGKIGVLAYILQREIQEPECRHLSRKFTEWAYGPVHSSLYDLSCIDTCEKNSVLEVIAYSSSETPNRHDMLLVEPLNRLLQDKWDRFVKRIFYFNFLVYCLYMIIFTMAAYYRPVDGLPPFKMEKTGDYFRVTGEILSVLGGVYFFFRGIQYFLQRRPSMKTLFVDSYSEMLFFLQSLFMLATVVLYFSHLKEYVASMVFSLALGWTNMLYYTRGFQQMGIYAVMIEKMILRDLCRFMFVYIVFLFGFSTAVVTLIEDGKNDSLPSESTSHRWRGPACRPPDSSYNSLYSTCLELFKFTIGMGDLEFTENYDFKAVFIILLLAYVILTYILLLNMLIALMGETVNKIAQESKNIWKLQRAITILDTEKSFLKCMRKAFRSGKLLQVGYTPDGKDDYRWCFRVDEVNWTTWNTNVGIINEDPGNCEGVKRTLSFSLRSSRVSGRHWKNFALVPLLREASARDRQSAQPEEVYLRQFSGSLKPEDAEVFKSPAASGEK
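Fluo-8 calcium influx in TRPV1-expressing cells, kinetic read (ex 480/em 520 nm). Compound added and read 3 min for agonist activity, followed by capsaicin at EC20 final and 2 min further read for enhancement.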
ELG1 repair inh – blocks ELG1-dependent DNA repair in HEK293T cells | Potency, µM (highest dose often 46.1 µM), for inactives: at the top dose activity change, negative = inhibition, hits mostly inhibitors | HEK293T ELG1-luciferase reporter, luminescence, 16 h; DNA damage induced by 5-fluorouridine | hit rate 2.3% among 330,000; further: potency means the concentration at half of the fitted maximal effect; on the % scale 0 is the no-effect control and ±100 the full control effect; nearly all actives have a fitted effect of over 55% in size
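HEK293T cells expressing luciferase-tagged ELG1 (2,000/well) received 5-Fluorouridine plus compound or DMSO for 16 hr at 37 °C. Luciferase was read by ONE-Glo luminescence after 30 min at room temperature.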
TRPV1 PAM – human TRPV1 potentiation; Q8NER1; TRPV1-expressing cells, Fluo-8 calcium influx, capsaicin EC20 potentiation; potentiation, % at 8.33 µM; hit rate 0.02% among 320,000; in the data active means potentiation above about 80%; inconclusive means between about 30% and that limit; further: 0% is about no effect
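Cells expressing TRPV1 were dye-loaded with Fluo-8 and read kinetically: 10 s baseline, 3 min after compound (agonist portion), then 2 min after EC20 capsaicin (allosteric enhancer portion). Calcium-bound dye fluorescence at 480/520 nm.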
FUS yeast rescue – rescues growth of FUS-expressing yeast | S. cerevisiae FUS-expressing, growth rescue, OD600, 24 h | Potency, µM (titrated, usually from 76.6 µM), hits mostly activators | hit rate 0.24% among 390,000;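 further: potency means the concentration at half of the fitted maximal effect; plate controls were DMSO vehicle for no effect and reference control for full effect; nearly all actives have a fitted effect of over 55% in size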
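FUS-expressing yeast, raffinose-pregrown, induced in 2% galactose minimal medium at OD 0.005; compounds in a dilution series, 24hr at 30C. Growth restoration read as absorbance at 600 nm. CP55940 positive control, DMSO negative.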
An asterisk follows results filed as active; i = inactive; ? = inconclusive; nt = not tested or not shown. Unless noted, the call rests on the fitted dose curve; in most records, active means well fitted curve in the direction sought with a large enough effect; inconclusive means small, poorly fitted or top-dose-only effect, or another doubt; inactive means no such curve, though single readings can be large; an effect the other way counts as inactive or inconclusive.

SMILES	Giardia kill	TRPV1 agonist	ELG1 repair inh	TRPV1 PAM	FUS yeast rescue
CCOc1ccc(-c2nc(CSCC(=O)N3CCN(c4cccc(C(F)(F)F)c4)CC3)c(C)o2)cc1	nt	nt	nt	nt	22µM*
CCc1ccc(C2CC(=O)N(c3cccc(C(F)(F)F)c3)C3=C2C(=O)OC3)cc1 (configuration not stated)	nt	nt	nt	nt	i
CCOC(=O)c1cc(-c2ccccc2)n(CCC(=O)N2CCN(c3ccccn3)CC2)c1C	-1	7	23µM*	2	nt
O=C(Nc1ccccc1)Nc1ccc(C(=O)N2CCCC2)cc1	?	0	?	12	i
COc1cc2c(cc1OC)CN(C(=O)/C=C/c1ccc([N+](=O)[O-])cc1)CC2	-4	?	-19%	-13	i
Cc1c(Cl)cccc1-c1ccc(C(=O)N2CCN(c3ccc([N+](=O)[O-])cc3)CC2)o1	-7	2	16µM*	-1	i
COc1ccc(S(=O)(=O)NCCc2csc3nc(-c4ccc(Cl)cc4)nn23)cc1C	nt	nt	nt	nt	i
C=C(C)COc1ccc(-c2n[nH]c(C)c2Oc2ccccc2OC)c(O)c1	-19	2	?	0	i
Cc1sc2ncn(CC(=O)N3CCN(c4cccc(Cl)c4)CC3)c(=O)c2c1S(=O)(=O)N1CCC(C)CC1	nt	nt	nt	nt	25µM*
CCc1ccc(NC(=O)C2CCN(c3ncnc4c3nc3n4CCCCC3)CC2)cc1	-26	2	2.6µM*	10	i
COc1ccccc1NC(=O)C1=C(C)Nc2nc(SCc3ccccc3Cl)nn2C1c1cccnc1 (configuration not stated)	nt	nt	nt	nt	i
O=C(NCc1cccc(Br)c1)c1cc(-c2ccccc2)nn1CC1CC(c2cccc([N+](=O)[O-])c2)=NO1 (configuration not stated)	8	nt	nt	nt	32µM*
Cc1ccc(OCC(=O)Nc2ccc(Cl)c(-c3nc4ncccc4o3)c2)c(C)c1	nt	nt	nt	nt	i
NC(=O)[C@H]1CC2(CC(c3cccc(NC(=O)COc4ccc(Cl)cc4)c3)=NO2)CN1C(=O)CC(c1ccccc1)c1ccccc1 (some centres not stated)	-22	-1	?	?	i
COc1cc(OC)c(NC(=O)CSc2cc(=O)n(C)c3ccc(Cl)cc23)cc1Cl	nt	nt	nt	nt	i
O=C(COc1ccc(Cl)cc1)Nc1ncc([N+](=O)[O-])s1	-86*	2	?	-7	i
O=C(NCc1ccccc1)C1CCN(c2ncnc3c2nc2n3CCCCC2)CC1	nt	nt	nt	nt	i
COCCNC(=S)N1CCc2cc(OC)c(OC)cc2C1COc1ccc(F)cc1 (configuration not stated)	4	8	16µM*	-8	i
O=C(N/N=C/c1c[nH]c2ccccc12)c1cccc(Cl)c1	-7	1	?	-2	i
Fc1ccc(Nc2nc(N3CCOCC3)nc(N3CCOCC3)n2)cc1	10	-2	?	-7	i
O=C(CCNS(=O)(=O)c1ccc2c(c1)CCCC(=O)N2)Nc1cccc(Cl)c1	nt	nt	nt	nt	i
CC(C)Nc1nnc(SCC(=O)c2c(N)n(Cc3ccccc3)c(=O)n(C)c2=O)s1	-10	0	18µM*	13	i
CCN(C(=O)c1cc2c(=O)n3cccc(C)c3nc2n1CCCOC)C1CCCCC1	-13	?	23µM*	-17	i
CCOC(=O)c1cc(-c2ccc(F)cc2)n(CCC(=O)Nc2cc(OC)cc(OC)c2)c1C	nt	nt	nt	nt	i
COc1ccc(-c2cc(C(C)=O)c(C)n2CCC(=O)NCc2ccc(F)cc2)cc1	nt	nt	nt	nt	i
SMILES	Giardia kill	TRPV1 agonist	ELG1 repair inh	TRPV1 PAM	FUS yeast rescue
Cc1ccc(C)c(Nc2ncnc3onc(C)c23)c1	nt	nt	nt	nt	i
COc1ccc(C(C(=O)NCc2ccccc2)N(Cc2ccco2)C(=O)c2snc(C(N)=O)c2N)cc1OC (configuration not stated)	3	3	15µM*	-2	i
CC1(C)CC(N2CCCC2)=CC(=[N+]2CCCCC2)C1	-18	0	1.2µM*	?	i
CCc1nnc2sc(-c3ccc(NC(=O)c4ccc5c(c4)OCCO5)cc3)nn12	19	1	5.8µM*	4	i
CCOc1ccc(NS(=O)(=O)c2cc(NC(=O)c3ccc(C)cc3)ccc2Cl)cc1	6	-5	6.5µM*	-10	i
CCOC(=O)[C@H]1[C@H]2COc3ccc(C)cc3[C@@H]2N2C(=O)c3ccc(F)cc3NC(=O)[C@@]12C	5	85*	16%	20	i
N#CC(C#N)=C1C=C2C=C(N3CCOCC3)CCC2CC1 (configuration not stated)	9	140*	6%	-12	i
Cc1cc(C)nc(NC(=NCCc2c[nH]c3ccccc23)NC(=O)c2ccco2)n1	-7	?	12µM*	-1	i
O=C1C=CC(O)(c2cc(=O)c3c(O)cc(O)cc3o2)C=C1	-6	0	3.3µM*	?	i
COc1ccccc1CNC(=O)COC(=O)c1n[nH]c2ccccc12	-17	0	?	8	i
CCNC(=O)c1cc2c(c(-c3cccc(-c4ccccc4F)c3)n1)[C@@H](CCO)N(C(=O)CC1CC1)C2	nt	nt	nt	nt	18µM*
O=c1[nH]c2ccc(NS(=O)(=O)c3ccc(F)cc3)cc2s1	nt	nt	nt	nt	i
COC(=O)c1ccc(COc2ccc(/C=N/NC(N)=S)cc2)o1	29	14	15µM*	-8	i
CCCn1c2ccccc2c2nnc(SC(CC)C(=O)Nc3cc(C)on3)nc21 (configuration not stated)	5	0	23µM*	-1	i
Cc1ccc(C)c(OCC(O)CN2CCN(CCN3C(=O)c4cccc5cccc(c45)C3=O)CC2)c1 (configuration not stated)	-2	5	18µM*	18	i
CCn1cc(C(=O)N2CCN(c3ccccc3)CC2)c(=O)c2cc(S(=O)(=O)N3CCC(C)CC3)ccc21	nt	nt	nt	nt	i
O=C(Nc1ccccc1F)C(=Cc1sc(N2CCOCC2)nc1-c1ccccc1)C(=O)Nc1ccccc1F	-22	9	8.2µM*	10	i
Clc1ccc(-c2nnc(CSc3nnc(-c4cccs4)n3Cc3ccccc3)o2)cc1	-19	2	-18%	2	?
CCOc1cccc(CC(=O)N2CCc3c([nH]c4ccc(OC)cc34)C2c2ccc(F)cc2)c1OCC (configuration not stated)	nt	nt	nt	nt	i
COCCn1c(CN2CCN(c3cccc(Cl)c3)CC2)nc2c1c(=O)n(C)c(=O)n2C	13	nt	15µM*	nt	i
CCCCn1c(N)c(N(CC(C)C)C(=O)c2ccc(-c3ccc(Cl)cc3)o2)c(=O)[nH]c1=O	3	-1	15µM*	16	i
COc1ccc(C(=O)NC(=S)Nc2ccccc2N2CCOCC2)cc1[N+](=O)[O-]	7	12	18µM*	-10	i
O=C(NCc1cccc(F)c1)c1ccccc1NC(=O)c1nsc2ccccc12	nt	nt	nt	nt	i
CCOc1ccc(NC(=O)CN(C)C(=O)c2cn(-c3ccc(F)cc3)nc2-c2cccc(OC)c2)cc1OCC	6	1	9.2µM*	10	?
Nc1ccc(O)c2c1C(=O)c1ccccc1C2=O	-6	-2	-20%	2	i
COc1ccc2nc(C)cc(N/N=C/c3cccc(OC)c3O)c2c1	-83*	?	2%	-25	?
O=C(NCC(c1cccs1)S(=O)(=O)c1cccs1)c1ccccc1F (configuration not stated)	nt	nt	nt	nt	i
